Test [1] can be described thus: ATG_TAL_CIS: Attagene CIS-FACTORIAL HepG2 Assay for human TAL Basal Promoter (AID 2282966).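 Further: background control endpoint measuring basal TAL promoter reporter mRNA not a specific factor.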 The note with it: HepG2 Attagene cis-factorial TAL promoter reporter; actives raise or lower the signal. In short, it runs like this:
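Readout: reporter mRNA, fluorescence by CE. System: HepG2, transient multi-reporter transfection, endogenous TF activity. Exposure: 24 h. Analysis: bidirectional, DMSO-normalized; background control.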

A short description of test [2]: ATG_TGFb_CIS: Attagene CIS-FACTORIAL HepG2 Assay for human Transforming Growth Factor (TGF) (AID 2282967). Conditions: HepG2 Attagene CIS TGFb reporter, mRNA transcription; actives raise or lower the signal. In short, it runs like this: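 Liver HepG2 line, cis-factorial reporter panel, 24 h dosing. Quantitation: RT-PCR products labeled with 6-FAM, cut with HpaI, resolved by capillary electrophoresis; DMSO-referenced bidirectional analysis.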

The nature of test [3]: ATG_VDRE_CIS: Attagene CIS-FACTORIAL HepG2 Assay for human Vitamin D Receptor Element (VDRE) (AID 2282968). The note with it: HepG2 VDRE cis-reporter transcription, actives raise or lower the signal. In a few lines:
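Reporter mRNA induction, quantified by capillary electrophoresis of fluorescently labelled RT-PCR products, was read 24 h after dosing HepG2 cells carrying transiently transfected cis-regulated reporter units; gain or loss relative to DMSO.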

The target of test [4] is X-box-binding protein 1 (Homo sapiens) (UniProt P17861). In words: ATG_Xbp1_CIS: Attagene CIS-FACTORIAL HepG2 Assay for human X-box Binding Protein 1 (XBP1) (AID 2282972). Conditions: HepG2 XBP1 cis-element reporter, Attagene multiplex; actives raise or lower the signal. In short, it runs like this: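 HepG2, transient MRTU transfection (cis-promoter driven), 24 h compound exposure. Total RNA → oligo(dT) RT → PCR → 6-FAM labeling → HpaI cut → CE. Bidirectional fit vs DMSO.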

The nature of test [5]: ATG_M_19_TRANS: Attagene TRANS-FACTORIAL HepG2 Assay for M19 Transcription Factor (Internal Marker) (AID 2282974; active means hit-call score of the fitted dose curve at least 0.9, where 1 is the maximum). The note with it: HepG2 Attagene TRANS-FACTORIAL M19 internal marker reporter. In a few lines: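 HepG2 transiently transfected with GAL4-UAS multiplex reporter constructs, exposed 24 h; reporter RNA quantified by RT-PCR, 6-FAM labeling, HpaI digestion and capillary electrophoresis; internal background marker fitted upward versus DMSO.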

The target in test [6] is Bile acid receptor (Homo sapiens) (UniProt Q96RI1). In words: ATG_FXR_TRANS: Attagene TRANS-FACTORIAL HepG2 Assay for Farnesoid X Receptor (FXR) (AID 2282979; active means hit-call score of the fitted dose curve at least 0.9, where 1 is the maximum;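 further: hits raise reporter mRNA above DMSO so AC50 marks FXR activation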). The note with it: HepG2 Attagene TRANS FXR-GAL4 reporter transcription. In a few lines:
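Chimeric FXR-GAL4 activity in transiently transfected human HepG2 liver cells is scored as induction of reporter mRNA after 24 h of dosing. Detection uses RT-PCR with fluorescent labelling and capillary electrophoresis, with DMSO serving as baseline.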

In test [7] the target is Oxysterols receptor LXR-alpha (Homo sapiens) (UniProt Q13133). In words: ATG_LXRa_TRANS: Attagene TRANS-FACTORIAL HepG2 Assay for human Liver X Receptor alpha (LXRa) (AID 2282980; active means hit-call score of the fitted dose curve at least 0.9, where 1 is the maximum). Conditions: HepG2 Attagene TRANS reporter, LXRa transactivation. In short, it runs like this:
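Transient HepG2 transfectants, 24 h dosing, RT-PCR/CE mRNA reporter quantitation; gain-of-signal vs DMSO.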

The target in test [8] is Hepatocyte nuclear factor 4-alpha (Homo sapiens) (UniProt P41235). Description: ATG_HNF4a_TRANS: Attagene TRANS-FACTORIAL HepG2 Assay for human Hepatocyte Nuclear Factor 4 alpha (HNF4a) (AID 2282982; active means hit-call score of the fitted dose curve at least 0.9, where 1 is the maximum). Conditions: HepG2 HNF4a transactivation reporter, mRNA readout. In short, it runs like this: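 Readout is fluorescent reporter-transcript fragments resolved by capillary electrophoresis after RT-PCR from HepG2 cells dosed for 24 h. Cells carried transfected GAL4-UAS reporter constructs measuring exogenous NR-GAL4 chimera activity; DMSO served as baseline.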

Test [9] in a line: ATG_M_32_TRANS: Attagene TRANS-FACTORIAL HepG2 Assay for M32 Transcription Factor (Internal Marker) (AID 2282984; active means hit-call score of the fitted dose curve at least 0.9, where 1 is the maximum;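 further: transcript level of a background control reporter unit measured by RT-PCR and capillary electrophoresis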). Conditions: HepG2 Attagene TRANS M32 internal marker reporter. In short, it runs like this: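 Measures reporter mRNA induction in human HepG2 liver cells after 24 h chemical treatment. Transcripts from transiently transfected GAL4-UAS reporter units are amplified, fluorescently labelled and sized by capillary electrophoresis; gain of signal relative to DMSO.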

For test [10], the target named is Nuclear receptor subfamily 4 group A member 2 (Homo sapiens) (UniProt P43354). Description: ATG_NURR1_TRANS: Attagene TRANS-FACTORIAL HepG2 Assay for human Nuclear Receptor Related Protein 1 (NURR1) (AID 2282985; active means hit-call score of the fitted dose curve at least 0.9, where 1 is the maximum). The note with it: HepG2 Attagene TRANS reporter, mRNA readout. In a few lines:
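Transient transfection of HepG2, human liver cells, with multiple GAL4-UAS reporter transcription units. Cells dosed 24 h, RNA isolated, reverse-transcribed, PCR-amplified, FAM-labelled, HpaI-digested, sized by capillary electrophoresis. DMSO served as negative control.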

In test [11] the target is Nuclear respiratory factor 1 (Homo sapiens) (UniProt Q16656). In words: ATG_NRF1_CIS: Attagene CIS-FACTORIAL HepG2 Assay for human Nuclear Respiratory Factor 1 (NRF1) Orphan Gene (AID 2282987). The note with it: HepG2 NRF1 cis-element reporter, Attagene multiplex; actives raise or lower the signal. In short, it runs like this:
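HepG2 cells transiently transfected with multiple cis-regulated reporter units, exposed 24 h. Reporter mRNAs measured by RT-PCR, fluorescent labelling, HpaI digestion and capillary electrophoresis; bidirectional fitting against DMSO.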

Test [12] can be described thus: ATG_NFI_CIS: Attagene CIS-FACTORIAL HepG2 Assay for human Nuclear Factor I (NFI) (AID 2282989). Conditions: HepG2 cis-regulatory reporter, NFI response element transcription; actives raise or lower the signal. In a few lines: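 Transfected HepG2 liver cells, exposed 24 h, supplied total RNA for oligo(dT) reverse transcription and reporter-specific PCR. Labelled, HpaI-cut fragments were sized by capillary electrophoresis; DMSO set the baseline for bidirectional fitting.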

For test [13], the target named is Glucocorticoid receptor (Homo sapiens) (UniProt P04150). In words: ATG_GR_TRANS: Attagene TRANS-FACTORIAL HepG2 Assay for human Glucocorticoid Receptor (GR) (AID 2282978; active means hit-call score of the fitted dose curve at least 0.9, where 1 is the maximum;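 further: activators score as hits since higher reporter transcript over DMSO is fitted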). The note with it: HepG2 Attagene TRANS GR reporter, mRNA transcription. In short, it runs like this: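 HepG2 cells transiently transfected with GAL4-UAS reporter units and exogenous GR-Gal4 chimera, dosed 24 h. Reporter mRNA by RT-PCR, FAM labeling, HpaI digest and capillary electrophoresis; gain-of-signal fit versus DMSO.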

Test [14] has as its target Oxysterols receptor LXR-beta (Homo sapiens) (UniProt P55055). In words: ATG_LXRb_TRANS: Attagene TRANS-FACTORIAL HepG2 Assay for human Liver X Receptor beta (LXRb) (AID 2282981; active means hit-call score of the fitted dose curve at least 0.9, where 1 is the maximum). The note with it: HepG2 Attagene TRANS GAL4-LXRb reporter, mRNA. In a few lines: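 Transient transfection HepG2 (multiplexed RTUs, GAL4-UAS); NR-Gal4 chimera; 24 h exposure; RNA → RT-PCR → 6-FAM primer extension → HpaI → CE; increase vs DMSO.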

Test [15] is described as follows: ATG_M_06_TRANS: Attagene TRANS-FACTORIAL HepG2 Assay for M06 Transcription Factor (Internal Marker) (AID 2282983; active means hit-call score of the fitted dose curve at least 0.9, where 1 is the maximum;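 further: reporter transcript level by RT-PCR then capillary electrophoresis fluorescence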). Conditions: HepG2 Attagene TRANS M06 internal marker reporter. In short, it runs like this:
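Measured by capillary electrophoresis of fluorescently labelled RT-PCR products, this endpoint reflects reporter mRNA in HepG2 cells harbouring exogenous NR-GAL4 reporter constructs after 24 h exposure, with DMSO as baseline.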

Test [16] in a line: ATG_GAL4_TRANS: Attagene TRANS-FACTORIAL HepG2 Assay for GAL4 (Internal Marker) (AID 2282976; active means hit-call score of the fitted dose curve at least 0.9, where 1 is the maximum). Conditions: HepG2 Attagene TRANS GAL4 internal marker reporter. In a few lines: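 Fluorescence from capillary electrophoresis of labelled RT-PCR products quantifies reporter mRNA induction after 24 h dosing of HepG2 cells carrying transfected GAL4-UAS reporter transcription units. Vehicle DMSO serves as baseline.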

Test [17] addresses Transcriptional activator Myb (Homo sapiens) (UniProt P10242). In words: ATG_Myb_CIS: Attagene CIS-FACTORIAL HepG2 Assay for human Myeloblastosis (Myb) Proto-Oncogene Transcription Factor (AID 2282986). Conditions: HepG2 Attagene CIS-FACTORIAL Myb reporter transcription; actives raise or lower the signal. In a few lines:
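Transiently transfected HepG2 cells carrying a multiplexed cis-promoter reporter set report endogenous Myb activity after 24 h compound exposure. Reporter mRNA is read by RT-PCR with capillary electrophoresis of fluorescent products, fitted bidirectionally against DMSO.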

Test [18] has as its target Estrogen-related receptor gamma (Homo sapiens) (UniProt P62508). In words: ATG_ERRg_TRANS: Attagene TRANS-FACTORIAL HepG2 Assay for human Estrogen-Related Receptor gamma (ERRg) (AID 2282977; active means hit-call score of the fitted dose curve at least 0.9, where 1 is the maximum;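 further: hits increase reporter signal over DMSO so potencies reflect activators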). The note with it: HepG2 Attagene TRANS reporter, ERRg transactivation. In short, it runs like this: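 HepG2 cells transiently transfected with multiplexed GAL4-UAS reporter units driven by chimeric NR-Gal4 proteins; 24 h exposure. Reporter mRNA quantified by RT-PCR, fluorescent labelling, HpaI digestion and capillary electrophoresis; gain of signal vs DMSO.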

Inconclusive results are not listed. The source made the active and inactive calls. How the source made its calls, unless noted: active means hit-call score of the fitted dose curve at least 0.9, where 1 is the maximum; inactive means score below 0.9.

The values that follow come from PubChem BioAssay (EPA / NIEHS).

Broadly, the AC50 is the concentration giving half of the maximal activity seen.

Hepatocyte nuclear factor 4-alpha (Homo sapiens), sequence (P41235 whole entry, looked up, the tested form may be a part): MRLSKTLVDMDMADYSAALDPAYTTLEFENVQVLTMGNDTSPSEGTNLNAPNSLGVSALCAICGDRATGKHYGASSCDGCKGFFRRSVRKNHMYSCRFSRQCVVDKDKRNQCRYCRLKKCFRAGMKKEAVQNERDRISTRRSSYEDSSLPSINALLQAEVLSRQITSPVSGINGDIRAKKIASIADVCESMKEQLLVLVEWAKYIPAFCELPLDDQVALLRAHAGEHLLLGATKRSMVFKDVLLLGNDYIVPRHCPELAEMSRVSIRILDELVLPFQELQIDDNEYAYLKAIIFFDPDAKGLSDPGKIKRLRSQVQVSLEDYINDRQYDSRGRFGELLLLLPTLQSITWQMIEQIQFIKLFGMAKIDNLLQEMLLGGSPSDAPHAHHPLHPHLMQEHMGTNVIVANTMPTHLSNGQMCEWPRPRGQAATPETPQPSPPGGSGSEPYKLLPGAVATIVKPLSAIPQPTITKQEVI
Nuclear respiratory factor 1 (Homo sapiens), sequence (Q16656 whole entry, looked up): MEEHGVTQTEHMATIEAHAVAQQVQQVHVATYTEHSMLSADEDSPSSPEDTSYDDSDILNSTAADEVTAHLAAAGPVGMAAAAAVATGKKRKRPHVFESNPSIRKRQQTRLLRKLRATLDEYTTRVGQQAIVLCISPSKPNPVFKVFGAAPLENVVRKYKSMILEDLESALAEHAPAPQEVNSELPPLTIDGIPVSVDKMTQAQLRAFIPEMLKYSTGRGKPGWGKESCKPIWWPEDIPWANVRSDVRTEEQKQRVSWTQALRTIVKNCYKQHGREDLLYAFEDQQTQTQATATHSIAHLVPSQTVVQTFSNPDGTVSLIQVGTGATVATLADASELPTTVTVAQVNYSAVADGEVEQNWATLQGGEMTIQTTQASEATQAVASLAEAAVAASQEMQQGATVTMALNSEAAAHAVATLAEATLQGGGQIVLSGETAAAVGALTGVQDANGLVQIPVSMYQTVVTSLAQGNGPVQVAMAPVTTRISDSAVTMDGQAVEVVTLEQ
Transcriptional activator Myb (Homo sapiens), sequence (P10242 whole entry, looked up): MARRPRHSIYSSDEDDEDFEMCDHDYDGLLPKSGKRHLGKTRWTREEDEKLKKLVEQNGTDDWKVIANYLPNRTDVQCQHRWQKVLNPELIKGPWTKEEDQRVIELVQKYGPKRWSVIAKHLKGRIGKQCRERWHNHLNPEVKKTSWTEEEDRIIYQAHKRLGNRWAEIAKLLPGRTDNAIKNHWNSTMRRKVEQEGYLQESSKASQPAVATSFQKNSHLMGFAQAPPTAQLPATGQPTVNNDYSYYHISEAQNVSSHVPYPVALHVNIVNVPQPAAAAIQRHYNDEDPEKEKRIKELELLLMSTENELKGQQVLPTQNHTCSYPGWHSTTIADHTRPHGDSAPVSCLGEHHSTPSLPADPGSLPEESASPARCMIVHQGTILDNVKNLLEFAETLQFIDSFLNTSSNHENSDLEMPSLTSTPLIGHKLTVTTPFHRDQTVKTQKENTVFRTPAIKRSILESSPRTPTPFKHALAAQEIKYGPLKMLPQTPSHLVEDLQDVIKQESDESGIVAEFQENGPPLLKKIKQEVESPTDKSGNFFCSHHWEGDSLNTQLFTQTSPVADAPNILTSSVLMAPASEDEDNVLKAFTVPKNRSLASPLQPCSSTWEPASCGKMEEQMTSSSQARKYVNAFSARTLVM
Glucocorticoid receptor (Homo sapiens), sequence (P04150 whole entry, looked up, the tested form may be a part): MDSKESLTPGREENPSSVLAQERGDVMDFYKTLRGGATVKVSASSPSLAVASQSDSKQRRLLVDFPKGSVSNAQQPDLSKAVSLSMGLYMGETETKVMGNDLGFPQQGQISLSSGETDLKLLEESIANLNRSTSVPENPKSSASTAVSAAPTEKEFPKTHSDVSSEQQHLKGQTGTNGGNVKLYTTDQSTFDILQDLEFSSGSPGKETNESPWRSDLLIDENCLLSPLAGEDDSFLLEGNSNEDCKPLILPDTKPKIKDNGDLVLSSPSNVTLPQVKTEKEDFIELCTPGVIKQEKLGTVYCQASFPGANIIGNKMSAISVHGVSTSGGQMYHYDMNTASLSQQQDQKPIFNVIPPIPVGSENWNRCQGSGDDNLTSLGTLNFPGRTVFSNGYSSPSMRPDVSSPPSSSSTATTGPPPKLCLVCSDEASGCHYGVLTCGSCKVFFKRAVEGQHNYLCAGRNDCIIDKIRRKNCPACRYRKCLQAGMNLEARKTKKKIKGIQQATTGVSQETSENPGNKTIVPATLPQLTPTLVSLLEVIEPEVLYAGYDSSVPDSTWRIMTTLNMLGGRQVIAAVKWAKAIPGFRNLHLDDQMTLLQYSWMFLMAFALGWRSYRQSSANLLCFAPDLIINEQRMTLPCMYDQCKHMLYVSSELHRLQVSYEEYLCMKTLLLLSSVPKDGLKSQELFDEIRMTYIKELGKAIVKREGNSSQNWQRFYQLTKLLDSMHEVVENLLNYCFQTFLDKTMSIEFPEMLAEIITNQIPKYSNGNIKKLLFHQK
Oxysterols receptor LXR-beta (Homo sapiens), sequence (P55055 whole entry, looked up, the tested form may be a part): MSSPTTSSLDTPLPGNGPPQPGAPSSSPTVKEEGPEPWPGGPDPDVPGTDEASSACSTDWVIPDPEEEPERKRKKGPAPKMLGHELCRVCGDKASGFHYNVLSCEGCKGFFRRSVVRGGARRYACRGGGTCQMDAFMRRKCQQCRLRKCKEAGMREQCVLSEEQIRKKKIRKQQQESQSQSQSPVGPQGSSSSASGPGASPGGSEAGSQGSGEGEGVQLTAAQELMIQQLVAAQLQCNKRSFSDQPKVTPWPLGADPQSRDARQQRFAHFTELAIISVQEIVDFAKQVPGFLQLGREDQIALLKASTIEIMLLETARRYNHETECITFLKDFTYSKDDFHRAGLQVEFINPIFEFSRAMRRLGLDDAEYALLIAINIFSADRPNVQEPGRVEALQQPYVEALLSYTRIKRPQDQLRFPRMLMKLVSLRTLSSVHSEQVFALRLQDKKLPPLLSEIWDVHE
Bile acid receptor (Homo sapiens), sequence (Q96RI1 whole entry, looked up, the tested form may be a part): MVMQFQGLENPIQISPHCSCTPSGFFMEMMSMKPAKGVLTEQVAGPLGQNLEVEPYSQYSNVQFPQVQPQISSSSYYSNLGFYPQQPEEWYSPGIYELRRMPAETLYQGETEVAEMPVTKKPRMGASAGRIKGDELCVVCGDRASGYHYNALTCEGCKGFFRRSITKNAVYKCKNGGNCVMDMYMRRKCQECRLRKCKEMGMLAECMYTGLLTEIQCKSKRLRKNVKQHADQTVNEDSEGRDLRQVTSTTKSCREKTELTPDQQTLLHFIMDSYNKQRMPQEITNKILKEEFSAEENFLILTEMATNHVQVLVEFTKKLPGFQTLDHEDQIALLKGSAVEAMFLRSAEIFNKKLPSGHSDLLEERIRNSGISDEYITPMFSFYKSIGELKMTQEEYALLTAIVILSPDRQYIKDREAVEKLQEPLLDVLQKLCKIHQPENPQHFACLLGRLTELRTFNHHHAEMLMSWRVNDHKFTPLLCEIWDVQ
Oxysterols receptor LXR-alpha (Homo sapiens), sequence (Q13133 whole entry, looked up): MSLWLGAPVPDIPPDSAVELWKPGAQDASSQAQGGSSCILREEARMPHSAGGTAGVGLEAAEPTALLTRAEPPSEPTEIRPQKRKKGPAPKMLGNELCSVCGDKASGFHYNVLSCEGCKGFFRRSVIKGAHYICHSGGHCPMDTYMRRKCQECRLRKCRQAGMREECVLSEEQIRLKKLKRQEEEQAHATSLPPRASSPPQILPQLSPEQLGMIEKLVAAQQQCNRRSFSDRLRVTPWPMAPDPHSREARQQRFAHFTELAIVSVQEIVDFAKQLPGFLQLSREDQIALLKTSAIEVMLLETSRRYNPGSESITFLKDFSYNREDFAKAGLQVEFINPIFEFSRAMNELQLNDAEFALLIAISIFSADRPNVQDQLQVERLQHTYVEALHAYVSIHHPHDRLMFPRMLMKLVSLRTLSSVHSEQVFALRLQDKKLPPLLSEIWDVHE
X-box-binding protein 1 (Homo sapiens), sequence (P17861 whole entry, looked up): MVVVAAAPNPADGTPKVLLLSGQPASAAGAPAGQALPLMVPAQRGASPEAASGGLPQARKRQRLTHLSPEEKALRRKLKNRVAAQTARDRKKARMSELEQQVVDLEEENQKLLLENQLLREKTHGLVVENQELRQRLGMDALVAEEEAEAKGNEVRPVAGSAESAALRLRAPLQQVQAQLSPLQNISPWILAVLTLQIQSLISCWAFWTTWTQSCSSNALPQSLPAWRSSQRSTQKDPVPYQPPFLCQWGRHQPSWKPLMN
Nuclear receptor subfamily 4 group A member 2 (Homo sapiens), sequence (P43354 whole entry, looked up, the tested form may be a part): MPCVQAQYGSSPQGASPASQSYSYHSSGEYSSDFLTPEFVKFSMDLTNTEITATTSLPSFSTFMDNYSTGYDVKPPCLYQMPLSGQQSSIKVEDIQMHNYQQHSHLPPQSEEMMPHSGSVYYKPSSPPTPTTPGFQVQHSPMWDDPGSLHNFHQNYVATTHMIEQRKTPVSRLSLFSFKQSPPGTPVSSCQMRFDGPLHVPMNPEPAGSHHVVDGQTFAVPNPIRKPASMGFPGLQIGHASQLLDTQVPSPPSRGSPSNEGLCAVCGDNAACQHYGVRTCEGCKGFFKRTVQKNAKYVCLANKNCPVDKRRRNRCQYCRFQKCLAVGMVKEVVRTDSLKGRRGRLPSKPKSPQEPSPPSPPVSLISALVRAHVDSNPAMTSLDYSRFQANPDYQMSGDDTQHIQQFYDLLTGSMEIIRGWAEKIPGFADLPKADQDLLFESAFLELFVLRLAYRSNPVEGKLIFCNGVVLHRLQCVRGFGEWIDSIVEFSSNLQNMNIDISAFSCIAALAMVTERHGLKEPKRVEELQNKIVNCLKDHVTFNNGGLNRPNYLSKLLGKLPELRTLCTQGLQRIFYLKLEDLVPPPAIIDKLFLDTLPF

For the compound `C=COCCOCCOC=C`, the call in test [1], in [2], in test [3], in [4], in test [5] and in [6] was inactive. Besides, the compound was called inactive in test [7], in [8], in test [9], in [10], in [11] and in test [12].
With `CCOC(=O)c1ccc(N)cc1`, the result in test [1], in [2], in [3], in [4], in test [5] and in test [13] was inactive. Besides, the result in test [6], in test [7], in test [8], in test [9], in [10] and in [11] was inactive. Also, the result in test [12] was inactive.
Take `OCc1cccc(Oc2ccccc2)c1`: the compound was called inactive in test [1], in test [2], in [3], in [4], in test [5] and in test [6]. Also, the compound was called inactive in test [7], in test [14], in test [8], in test [15], in [9] and in test [11]. The outcome in test [12] was inactive.
Consider `CC(C)(C)c1ccc(C(=O)O)cc1`, for which the outcome in test [1], in test [2], in [3], in test [4], in test [5] and in test [16] was inactive. Further, the outcome in [17], in [11] and in [12] was inactive.
With `CCOC(=O)CCc1ccccc1`, the compound was called inactive in test [1], in [2], in test [3], in test [4], in test [5] and in test [6]. The compound was classed as inactive in test [14], in [9], in test [10], in [11] and in test [12].
As to `C[C@H]1O[C@@H](O[C@H]2[C@@H](O)C[C@H](O[C@H]3[C@@H](O)C[C@H](O[C@H]4CC[C@@]5(C)[C@H](CC[C@@H]6[C@@H]5C[C@@H](O)[C@]5(C)[C@@H](C7=CC(=O)OC7)CC[C@]65O)C4)O[C@@H]3C)O[C@@H]2C)C[C@H](O)[C@@H]1O`, the outcome in test [1], in test [2], in test [5], in [13], in test [7] and in [8] was inactive. The result in test [9] and in test [10] was inactive. Besides, the AC50 in [3] was 0.226 µM (active); in test [4], 0.141 µM (active); in [17], 0.428 µM (active); in test [11], 0.00312 µM (active); in test [12] it was 0.0705 µM (active).
For the compound `COS(=O)(=O)O`, the compound was called inactive in test [1], in [2], in [3], in test [4], in [5] and in test [6]. In addition, the compound was classed as inactive in test [7], in test [14], in test [8], in test [15], in test [17] and in [11].
With `CC(C)CC(C)CC(O)CC(C)C` (configuration not stated), the call in [1], in [2], in [3], in [4], in test [5] and in test [16] was inactive. Also, the call in test [6], in [7], in test [9], in test [10], in test [17] and in test [11] was inactive. In test [12], the result was inactive.
Turning to `NCc1ccco1`, the result in test [1], in [2], in test [3], in test [4], in test [5] and in [6] was inactive. The compound was classed as inactive in test [8], in test [9], in test [17], in test [11] and in test [12].
For the compound `CCCCCCCC/C=C\CCCCCCCC(=O)OCC`, the compound was classed as inactive in test [1], in [2], in test [3], in test [4], in [5] and in test [18]. The compound was called inactive in test [13], in test [10], in [17], in test [11] and in [12].
With `N[C@@H](Cc1cc(I)c(Oc2cc(I)c(O)c(I)c2)c(I)c1)C(=O)O`, the result in [1], in test [2], in [4], in test [5], in test [13] and in [14] was inactive. Besides, the result in test [8], in test [15], in test [9], in test [10], in test [17] and in test [11] was inactive. In test [12], the compound was called inactive. Moreover, the AC50 in [3] was 18.8 µM (active).
